Experimental data published in PubChem BioAssay AID1159580 (chemical genetic matrix, 2015).
In all, about 5,500 compounds went through this assay and about 2,000 (36%) were called active. Inconclusive results (about 18%) are left out. Cut-off read from the data, not from the text of the source: active = normalized growth mostly below about 0.91 (no sharp cut-off); inconclusive = no clear call, values can overlap the other calls; inactive = mostly above about 0.92. This is one part of the list.

Experiment: chemical genetic growth profiling, strain panel (AID 1159580);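 note: tested at 20 µM; growth read once vehicle control cultures reached saturation at 30 °C; 1 = growth at the plate median or of vehicle wells; lower values mean less growth of the strain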
Settings: growth OD
[1] = S. cerevisiae deletion strains, locus YAL013W, strain DEP1, stronger effect = lower value
[2] = S. cerevisiae deletion strains, locus YGR229C, strain SMI1, stronger effect = lower value
[3] = S. cerevisiae deletion strains, locus YMR263W, strain SAP30, stronger effect = lower value
[4] = S. cerevisiae deletion strains, locus YMR307W, strain GAS1, stronger effect = lower value
[5] = S. cerevisiae deletion strains, locus YNL128W, strain TEP1, stronger effect = lower value
[6] = S. cerevisiae deletion strains, locus YPL241C, strain CIN2, stronger effect = lower value

Measured: normalized growth

CC(C)(C)NC[C@H](O)COc1nsnc1N1CCOCC1
inactive: [1] 1.01 | S. cerevisiae deletion strains, locus YAL040C, strain CLN3, stronger effect = lower value 1.03 | S. cerevisiae deletion strains, locus YCL061C, strain MRC1 (second series), stronger effect = lower value 1 | S. cerevisiae deletion strains, locus YDR363W, strain ESC2, stronger effect = lower value 0.989 | S. cerevisiae deletion strains, locus YER002W, strain NOP16, stronger effect = lower value 0.998 | [2] 1.03 | [3] 0.993 | [4] 0.992 | [5] 0.995 | S. cerevisiae deletion strains, locus YNL175C, strain NOP13, stronger effect = lower value 0.997 | S. cerevisiae deletion strains, locus YNL197C, strain WHI3, stronger effect = lower value 0.99 | S. cerevisiae deletion strains, locus YNL224C, strain SQS1, stronger effect = lower value 0.988 | S. cerevisiae deletion strains, locus YOR083W, strain WHI5 (second series), stronger effect = lower value 0.996 | [6] 1

CCS(=O)CCSP(=O)(OC)OC (stereo not given)
inactive: [1] 1.01 | S. cerevisiae deletion strains, locus YBR021W, strain FUR4, stronger effect = lower value 1 | S. cerevisiae deletion strains, locus YBR229C, strain ROT2, stronger effect = lower value 1.02 | S. cerevisiae deletion strains, locus YCL029C, strain bik1, stronger effect = lower value 1 | S. cerevisiae deletion strains, locus YDL035C, strain GPR1, stronger effect = lower value 1.01 | S. cerevisiae deletion strains, locus YDL074C, strain BRE1, stronger effect = lower value 0.998 | S. cerevisiae deletion strains, locus YDL101C, strain DUN1, stronger effect = lower value 1.01 | S. cerevisiae deletion strains, locus YDL134C, strain PPH21, stronger effect = lower value 1.01 | S. cerevisiae deletion strains, locus YDL185W, strain tfp1, stronger effect = lower value 1.01 | S. cerevisiae deletion strains, locus YDL192W, strain arf1, stronger effect = lower value 1 | S. cerevisiae deletion strains, locus YDR101C, strain arx1, stronger effect = lower value 1 | S. cerevisiae deletion strains, locus YDR150W, strain NUM1, stronger effect = lower value 1.01 | S. cerevisiae deletion strains, locus YDR162C, strain NBP2, stronger effect = lower value 1.03 | S. cerevisiae deletion strains, locus YDR318W, strain mcm21, stronger effect = lower value 1.01 | S. cerevisiae deletion strains, locus YDR388W, stronger effect = lower value 1.01 | S. cerevisiae deletion strains, locus YDR502C, strain sam2, stronger effect = lower value 0.995 | S. cerevisiae deletion strains, locus YEL061C, strain CIN8, stronger effect = lower value 1.02 | S. cerevisiae deletion strains, locus YER110C, stronger effect = lower value 1.01 | S. cerevisiae deletion strains, locus YER155C, strain BEM2, stronger effect = lower value 1.02 | S. cerevisiae deletion strains, locus YER167W, strain BCK2, stronger effect = lower value 1.02 | S. cerevisiae deletion strains, locus YGL078C, strain dbp3, stronger effect = lower value 1.01 | S. cerevisiae deletion strains, locus YGL086W, strain mad1, stronger effect = lower value 1 | S. cerevisiae deletion strains, locus YGL248W, strain PDE1, stronger effect = lower value 1.01 | S. cerevisiae deletion strains, locus YGR078C, strain PAC10, stronger effect = lower value 1.02 | S. cerevisiae deletion strains, locus YGR135W, strain pre9, stronger effect = lower value 1.01 | [2] 0.999 | S. cerevisiae deletion strains, locus YGR252W, strain gcn5, stronger effect = lower value 0.945 | S. cerevisiae deletion strains, locus YHR030C, strain SLT2, stronger effect = lower value 1 | S. cerevisiae deletion strains, locus YHR079C, strain IRE1 (second series), stronger effect = lower value 1.01 | S. cerevisiae deletion strains, locus YHR094C, strain hxt1, stronger effect = lower value 1.01 | S. cerevisiae deletion strains, locus YHR129C, strain ARP1, stronger effect = lower value 1.02 | S. cerevisiae deletion strains, locus YHR200W, strain rpn10, stronger effect = lower value 1 | S. cerevisiae deletion strains, locus YIL066C, strain RNR3, stronger effect = lower value 1.03 | S. cerevisiae deletion strains, locus YIL073C, strain SPO22, stronger effect = lower value 1.06 | S. cerevisiae deletion strains, locus YIL125W, strain kgd1, stronger effect = lower value 0.997 | S. cerevisiae deletion strains, locus YIR030C, strain dcg1, stronger effect = lower value 1.01 | S. cerevisiae deletion strains, locus YJL095W, strain BCK1, stronger effect = lower value 1.03 | S. cerevisiae deletion strains, locus YJL134W, strain LCB3, stronger effect = lower value 1.01 | S. cerevisiae deletion strains, locus YJL168C, strain set2, stronger effect = lower value 1 | S. cerevisiae deletion strains, locus YJL187C, strain SWE1 (second series), stronger effect = lower value 1.02 | S. cerevisiae deletion strains, locus YJR043C, strain POL32, stronger effect = lower value 1.02 | S. cerevisiae deletion strains, locus YJR075W, strain HOC1, stronger effect = lower value 0.99 | S. cerevisiae deletion strains, locus YKL009W, strain mrt4, stronger effect = lower value 0.977 | S. cerevisiae deletion strains, locus YKL068W, stronger effect = lower value 1 | S. cerevisiae deletion strains, locus YKL085W, strain MDH1 (second series), stronger effect = lower value 1.01 | S. cerevisiae deletion strains, locus YKL085W, strain MDH1, stronger effect = lower value 1.01 | S. cerevisiae deletion strains, locus YKL190W, strain CNB1, stronger effect = lower value 1.01 | S. cerevisiae deletion strains, locus YKR001C, strain vps1, stronger effect = lower value 1 | S. cerevisiae deletion strains, locus YLR039C, strain RIC1, stronger effect = lower value 1.04 | S. cerevisiae deletion strains, locus YLR058C, strain SHM2, stronger effect = lower value 1.02 | S. cerevisiae deletion strains, locus YLR102C, strain apc9, stronger effect = lower value 1 | S. cerevisiae deletion strains, locus YLR262C, strain YPT6, stronger effect = lower value 1.02 | S. cerevisiae deletion strains, locus YLR268W, strain sec22, stronger effect = lower value 0.999 | S. cerevisiae deletion strains, locus YLR330W, strain CHS5, stronger effect = lower value 1.01 | S. cerevisiae deletion strains, locus YLR342W, strain FKS1 (second series), stronger effect = lower value 1.02 | S. cerevisiae deletion strains, locus YLR371W, strain rom2, stronger effect = lower value 0.999 | S. cerevisiae deletion strains, locus YLR418C, strain cdc73, stronger effect = lower value 0.984 | S. cerevisiae deletion strains, locus YML016C, strain PPZ1, stronger effect = lower value 1.01 | S. cerevisiae deletion strains, locus YML032C, strain rad52, stronger effect = lower value 1.01 | S. cerevisiae deletion strains, locus YML124C, strain tub3, stronger effect = lower value 1.01 | S. cerevisiae deletion strains, locus YMR078C, strain ctf18, stronger effect = lower value 1.01 | S. cerevisiae deletion strains, locus YMR223W, strain ubp8, stronger effect = lower value 1 | [3] 1.02 | [4] 1 | S. cerevisiae deletion strains, locus YNL067W, strain RPL9B, stronger effect = lower value 1.01 | [5] 1.02 | S. cerevisiae deletion strains, locus YNL153C, strain GIM3, stronger effect = lower value 1.01 | S. cerevisiae deletion strains, locus YNL233W, strain BNI4, stronger effect = lower value 1.01 | S. cerevisiae deletion strains, locus YNL250W, strain rad50, stronger effect = lower value 1.01 | S. cerevisiae deletion strains, locus YNL271C, strain bni1, stronger effect = lower value 1 | S. cerevisiae deletion strains, locus YNL298W, strain CLA4, stronger effect = lower value 1.01 | S. cerevisiae deletion strains, locus YNL307C, strain MCK1, stronger effect = lower value 1.01 | S. cerevisiae deletion strains, locus YNL322C, strain KRE1, stronger effect = lower value 1.01 | S. cerevisiae deletion strains, locus YNR052C, strain pop2, stronger effect = lower value 1 | S. cerevisiae deletion strains, locus YOL006C, strain TOP1, stronger effect = lower value 1.01 | S. cerevisiae deletion strains, locus YOL012C, strain htz1 0.877 | S. cerevisiae deletion strains, locus YOL147C, strain pex11, stronger effect = lower value 1 | S. cerevisiae deletion strains, locus YOR061W, strain CKA2, stronger effect = lower value 1.01 | S. cerevisiae deletion strains, locus YOR069W, strain VPS5, stronger effect = lower value 1 | S. cerevisiae deletion strains, locus YOR136W, strain idh2, stronger effect = lower value 1 | S. cerevisiae deletion strains, locus YOR144C, strain elg1, stronger effect = lower value 1.01 | S. cerevisiae deletion strains, locus YOR184W, strain ser1, stronger effect = lower value 1 | S. cerevisiae deletion strains, locus YOR316C, strain cot1, stronger effect = lower value 1 | S. cerevisiae deletion strains, locus YPL055C, strain LGE1, stronger effect = lower value 1.01 | [6] 1.01 | S. cerevisiae deletion strains, locus YPR119W, strain clb2, stronger effect = lower value 1.01 | S. cerevisiae deletion strains, locus YPR141C, strain kar3, stronger effect = lower value 0.997 | S. cerevisiae deletion strains, locus YPR163C, strain tif3, stronger effect = lower value 1.01 | S. cerevisiae deletion strains, locus YPR167C, strain met16, stronger effect = lower value 0.998 | S. cerevisiae deletion strains, strain wtn01, stronger effect = lower value 0.996 | S. cerevisiae strains, strain wild type, stronger effect = lower value 1.01
